The record followed here is PubChem BioAssay (Tox21).

Molecules are shown by their SMILES. A number with no mark means an inactive call. Inconclusive results are not listed. Activity calls are given as the source filed them. Unless noted, the call rests on the fitted dose curve.

Experiment [1] can be described thus: Nuclear factor erythroid 2-related factor 2/antioxidant responsive element (Nrf2/ARE) small molecule agonists: qHTS cell viability counter screen in human keratinocytes (AID 1919968; active means well fitted curve in the direction sought with a large enough effect in the repeat runs; an effect the other way counts as inactive or inconclusive; further: nearly all actives have a fitted effect of over 55% in size; further: potency means the concentration at half of the fitted maximal effect). Put shortly: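 In human HaCaT keratinocytes stably expressing an ARE-driven luciferase, compound exposure lasted 23 h at 37 C under 5% CO2. Viable cells are quantified with a protease-based fluorogenic reagent (CellTiter-Fluor) read 1 h after addition.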

Experiment [2] is described as follows: Nuclear factor erythroid 2-related factor 2/antioxidant responsive element (Nrf2/ARE) small molecule agonists: luciferase reporter gene qHTS assay in human keratinocytes (AID 1919969). Further: nearly all actives have a fitted effect of over 35% in size. Further: potency means the concentration at half of the fitted maximal effect. On the technique in general: Reporter assays use an easily measured gene product as a stand-in for the process of interest.
Experiment [3] addresses Gonadotropin-releasing hormone receptor (Homo sapiens) (UniProt P30968). The experiment in a line: Human gonadotropin-releasing hormone receptor (GnRHR) small molecule agonists, calcium flux assay in GnRHR-HEK293 cells (AID 1920063). Further: nearly all actives have a fitted effect of over 35% in size. Put shortly:
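Intracellular calcium rise is the read-out: engineered human GnRHR HEK293 cells, dye-loaded, are exposed to DMSO-dissolved compounds and fluorescence at Ex/Em 480/540 is tracked for 3 min.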

The target of experiment [4] is KiSS-1 receptor (Homo sapiens) (UniProt Q969F8). The experiment in a line: Human kisspeptin (KISS1R) small molecule agonists, calcium flux assay in KISS1R-HEK293 cells (AID 1920064; active means well fitted curve in the direction sought with a large enough effect in the repeat runs; an effect the other way counts as inactive or inconclusive). Put shortly:
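Concentration-response testing used 15 concentrations in triplicate on human KISS1R-expressing HEK293 cells. Calcium-dependent fluorescence (Ex/Em 480/540) was followed kinetically for 3 min after compound transfer.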
(Calcium flux is commonly read through the fluorescence of an indicator in the cells.)

Experiment [5] can be described thus: G protein-coupled receptor (GPCR) small molecule agonists, calcium flux assay: HEK293 wild type cell line counter screen (AID 1920065). Put shortly: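 Fluorescence intensity signals activation. After overnight (18 h) culture and a 1 h calcium dye load at 37 C, compounds are added by pin tool and the plate read at 480/540 nm for 3 min in 1 s steps.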
Experiment [6] in a line: p53 small molecule agonists, cell-based qHTS assay with human liver microsomes (AID 1963577).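 Further: p53 response element beta-lactamase reporter cells with liver microsomes plus NADPH.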 Put shortly: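 Steps: plate p53RE-bla cells, incubate 5 h at 37 C; add compound in DMSO; add microsomes (0.5 mg/mL final) and NADPH (0.5 mg/mL final); incubate 16 h at 37 C; add LiveBLAzer, 2 h RT; read fluorescence.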
In general terms: In qHTS, concentration-response curves come from the screen itself.

A short description of experiment [7]: p53 small molecule agonists, cell-based qHTS assay with rat liver microsomes (AID 1963578). Put shortly: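 Metabolic activation is supplied by rat liver microsomes with NADPH (each 0.5 mg/mL final). p53RE-bla cells incubate with compound 16 h at 37 C; reporter activity is measured by LiveBLAzer fluorescence.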
Experiment [8] can be described thus: p53 small molecule agonists, cell-based qHTS assay with rat liver microsomes: qHTS cell viability counter screen (AID 1963580). Further: nearly all actives have a fitted effect of over 45% in size. Further: potency means the concentration at half of the fitted maximal effect. Put shortly:
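Cytotoxicity counter screen: intracellular ATP measured by CellTiter-Glo luminescence in the same wells as the beta-lactamase reporter read, on HCT-116 p53RE-bla cells exposed 16 h at 37 C to compounds with rat liver microsomes and NADPH, each 0.5 mg/mL final.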

The nature of experiment [9]: p53 small molecule agonists, cell-based qHTS assay: qHTS cell viability counter screen (AID 1963581). Further: nearly all actives have a fitted effect of over 45% in size. Further: potency means the concentration at half of the fitted maximal effect. Put shortly: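 Luminescence from CellTiter-Glo, reflecting ATP content, serves as the cytotoxicity measure; it is taken after the 2 h reporter substrate step in HCT-116 p53RE-bla cells dosed for 16 h at 37 C.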
Experiment [10] in a line: p53 small molecule agonists, cell-based qHTS assay (AID 1963582; active means well fitted activation curve with a large enough effect in the signal ratio in the repeat runs, not every such curve was filed as active; the % refers to the signal ratio; further: potency means the concentration at half of the fitted maximal effect). Put shortly:
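After plating, p53RE-bla cells sat 5 h in the incubator; compounds or DMSO vehicle were pinned in; a 16 h incubation at 37 C followed; FRET substrate was added and, 2 h later at RT, fluorescence was measured.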

For experiment [11], the target named is 5-hydroxytryptamine receptor 2A (Homo sapiens) (UniProt P28223). The experiment in a line: 5-hydroxytryptamine receptor 2A (HTR2A) small molecule antagonists, cell-based qHTS assay (AID 1963586). Further: nearly all actives have a fitted effect of over 45% in size. Put shortly: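 CHO cells stably expressing human HTR2A were plated for 18 h at 37 C, then loaded with calcium dye for 1 h. Compounds were preincubated 5 min at room temperature before DOI (4 nM solution) was added. Kinetic fluorescence was read for 3 min.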
5-hydroxytryptamine receptor 2A (Homo sapiens), sequence (P28223 whole entry, looked up): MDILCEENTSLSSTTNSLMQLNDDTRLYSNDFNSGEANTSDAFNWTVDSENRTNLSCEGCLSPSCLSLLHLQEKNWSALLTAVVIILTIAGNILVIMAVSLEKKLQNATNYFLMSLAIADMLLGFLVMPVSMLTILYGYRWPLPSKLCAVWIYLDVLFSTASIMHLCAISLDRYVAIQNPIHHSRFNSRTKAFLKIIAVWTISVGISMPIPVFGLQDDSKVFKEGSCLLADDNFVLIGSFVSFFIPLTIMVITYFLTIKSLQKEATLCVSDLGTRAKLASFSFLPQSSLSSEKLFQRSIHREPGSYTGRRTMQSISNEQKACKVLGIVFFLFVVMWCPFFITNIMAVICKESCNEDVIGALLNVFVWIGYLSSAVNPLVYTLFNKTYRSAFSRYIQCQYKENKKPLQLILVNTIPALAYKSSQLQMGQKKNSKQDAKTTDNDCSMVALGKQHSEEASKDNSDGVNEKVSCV

Experiment [12] shares this target. The experiment in a line: 5-hydroxytryptamine receptor 2A (HTR2A) small molecule agonists, cell-based qHTS assay (AID 1963587). Further: nearly all actives have a fitted effect of over 30% in size. Put shortly:
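CHO cells stably expressing human HTR2A, plated 18 h, loaded with calcium dye 1 h at 37 C. Agonist mode: compounds added and intracellular calcium fluorescence recorded kinetically for 2 min at 1 sec intervals.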

In experiment [13] the target is Muscarinic acetylcholine receptor M1 (Homo sapiens) (UniProt P11229). In words: Cholinergic receptor muscarinic 1 (CHRM1) small molecule antagonists, cell-based qHTS assay (AID 1963588). Further: nearly all actives have a fitted effect of over 40% in size. Put shortly:
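Compounds were tested at 15 concentrations in three independent runs. Dye-loaded CHRM1-CHO cells were exposed 5 min at room temperature before stimulation by acetylcholine added at 50nM. Intracellular calcium was read kinetically on FDSS for 3 min.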

For experiment [14] the target is unchanged. The experiment in a line: Cholinergic receptor muscarinic 1 (CHRM1) small molecule agonists, cell-based qHTS assay (AID 1963589). Further: nearly all actives have a fitted effect of over 35% in size. Put shortly: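 Fluorescent calcium dye reports M1 activation in stably transfected CHO cells. Compounds, 15 concentrations, added after 1 h dye loading at 37 C; kinetic reading at 1 sec intervals.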
Experiment [15] can be described thus: cAMP Responsive Elements (CRE) small molecule agonists, cell-based qHTS assay (AID 1963590). Put shortly: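 Compound exposure lasted 3 h at 37 C/5% CO2 in CRE-bla HEK 293T cells grown in assay medium with 10% dialyzed FBS and 25 mM HEPES. Reporter signal came from LiveBLAzer B/G FRET substrate, 2 h, room temperature.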
Experiment [16] in a line: cAMP Responsive Elements (CRE) small molecule antagonists, cell-based qHTS assay (AID 1963591; active means well fitted inhibition curve with a large enough effect in the signal ratio in the repeat runs, not every such curve was filed as active; the % refers to the signal ratio). Put shortly: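 Stimulation used NKH477 at a final 0.25 uM for 3 h in compound-treated CRE-bla HEK293T cells, seeded 18 h beforehand. Reporter activity was measured with LiveBLAzer B/G FRET substrate after 2 h at room temperature.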
For experiment [17], the target named is D(2) dopamine receptor (Homo sapiens) (UniProt P14416). The experiment in a line: Dopamine D2 receptor (DRD2) small molecule agonists, cell-based qHTS assay (AID 1963594). Further: nearly all actives have a fitted effect of over 35% in size. Put shortly: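 HEK293 cells stably expressing human DRD2, pre-treated with PDE inhibitor Ro20-1724 (0.1 mM final) and compound 10 min at room temperature, then stimulated with NKH477 (200nM […]) for 30 min. cAMP read by HTRF (665/620 nm).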
D(2) dopamine receptor (Homo sapiens), sequence (P14416 whole entry, looked up): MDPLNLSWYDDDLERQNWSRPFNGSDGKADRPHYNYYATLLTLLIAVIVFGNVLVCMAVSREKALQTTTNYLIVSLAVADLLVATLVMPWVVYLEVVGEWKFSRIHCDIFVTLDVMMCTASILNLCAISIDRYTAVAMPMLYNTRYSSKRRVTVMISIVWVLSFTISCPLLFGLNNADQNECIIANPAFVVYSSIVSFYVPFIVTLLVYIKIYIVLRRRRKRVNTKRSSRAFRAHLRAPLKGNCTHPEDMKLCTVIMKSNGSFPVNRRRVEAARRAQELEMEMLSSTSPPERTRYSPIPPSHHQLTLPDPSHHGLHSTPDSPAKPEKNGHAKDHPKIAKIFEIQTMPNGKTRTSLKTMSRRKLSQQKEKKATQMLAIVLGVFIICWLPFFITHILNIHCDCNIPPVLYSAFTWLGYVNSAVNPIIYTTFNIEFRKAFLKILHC

The target is the same in experiment [18]. The experiment in a line: Dopamine D2 receptor (DRD2) small molecule antagonists, cell-based qHTS assay (AID 1963595; active means well fitted inhibition curve with a large enough effect in the signal ratio in the repeat runs, with a control signal flat; the % refers to the signal ratio). Put shortly:
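Human DRD2 antagonist qHTS measuring cAMP by HTRF. The cells are exposed to compound for 10 min, then to NKH477 (200 nM) and quinpirole (12 nM) for 30 min at RT, with Ro20-1724 (0.1 mM) present throughout.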

For experiment [19], the target named is Beta-2 adrenergic receptor (Homo sapiens) (UniProt P07550). In words: Adrenergic beta2 receptor (ADRB2) small molecule antagonists, cell-based qHTS assay (AID 1963592). Further: series mostly up to about 92 µM; nearly all actives have a fitted effect of over 50% in size. Put shortly: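 Assay format: CHO-ADRB2 cells, 18-20hr seeding at 37C/5% CO2, then compound plus 1nM isoproterenol agonist mix for 0.5hr RT. Homogeneous time-resolved fluorescence cAMP detection after 1hr, expressed as 665/615 nm ratio.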
Beta-2 adrenergic receptor (Homo sapiens), sequence (P07550 whole entry, looked up): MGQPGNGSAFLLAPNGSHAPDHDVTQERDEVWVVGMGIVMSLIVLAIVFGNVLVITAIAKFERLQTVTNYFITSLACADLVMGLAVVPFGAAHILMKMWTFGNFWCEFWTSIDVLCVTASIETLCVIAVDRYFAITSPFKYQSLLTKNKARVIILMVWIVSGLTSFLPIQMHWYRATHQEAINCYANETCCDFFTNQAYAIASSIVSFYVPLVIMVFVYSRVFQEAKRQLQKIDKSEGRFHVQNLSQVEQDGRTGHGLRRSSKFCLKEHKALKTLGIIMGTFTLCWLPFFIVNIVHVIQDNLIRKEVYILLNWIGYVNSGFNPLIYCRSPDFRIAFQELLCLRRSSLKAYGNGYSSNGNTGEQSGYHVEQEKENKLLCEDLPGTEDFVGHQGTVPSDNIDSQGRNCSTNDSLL
On the % scale 0 is the no-effect control and ±100 the full control effect.

KiSS-1 receptor (Homo sapiens), sequence (Q969F8 whole entry, looked up): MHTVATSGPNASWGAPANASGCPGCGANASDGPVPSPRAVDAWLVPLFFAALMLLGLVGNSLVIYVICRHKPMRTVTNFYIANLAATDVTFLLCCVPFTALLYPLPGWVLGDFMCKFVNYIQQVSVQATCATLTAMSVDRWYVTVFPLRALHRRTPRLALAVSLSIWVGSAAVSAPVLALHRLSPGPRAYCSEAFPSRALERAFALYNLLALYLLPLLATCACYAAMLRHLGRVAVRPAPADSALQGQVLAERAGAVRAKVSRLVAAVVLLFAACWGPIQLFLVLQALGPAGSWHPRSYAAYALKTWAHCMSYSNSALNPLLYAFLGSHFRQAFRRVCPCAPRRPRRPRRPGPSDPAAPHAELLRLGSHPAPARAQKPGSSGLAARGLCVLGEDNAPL
Gonadotropin-releasing hormone receptor (Homo sapiens), sequence (P30968 whole entry, looked up): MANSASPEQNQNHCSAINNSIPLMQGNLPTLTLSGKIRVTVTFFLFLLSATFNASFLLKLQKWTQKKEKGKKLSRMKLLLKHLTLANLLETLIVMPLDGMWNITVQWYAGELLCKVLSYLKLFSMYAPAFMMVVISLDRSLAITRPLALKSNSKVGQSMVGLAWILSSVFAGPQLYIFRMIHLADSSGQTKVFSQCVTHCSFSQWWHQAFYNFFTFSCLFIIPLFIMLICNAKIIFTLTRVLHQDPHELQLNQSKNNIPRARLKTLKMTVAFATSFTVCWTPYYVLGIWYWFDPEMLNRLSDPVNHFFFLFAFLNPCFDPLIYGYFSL
Muscarinic acetylcholine receptor M1 (Homo sapiens), sequence (P11229 whole entry, looked up): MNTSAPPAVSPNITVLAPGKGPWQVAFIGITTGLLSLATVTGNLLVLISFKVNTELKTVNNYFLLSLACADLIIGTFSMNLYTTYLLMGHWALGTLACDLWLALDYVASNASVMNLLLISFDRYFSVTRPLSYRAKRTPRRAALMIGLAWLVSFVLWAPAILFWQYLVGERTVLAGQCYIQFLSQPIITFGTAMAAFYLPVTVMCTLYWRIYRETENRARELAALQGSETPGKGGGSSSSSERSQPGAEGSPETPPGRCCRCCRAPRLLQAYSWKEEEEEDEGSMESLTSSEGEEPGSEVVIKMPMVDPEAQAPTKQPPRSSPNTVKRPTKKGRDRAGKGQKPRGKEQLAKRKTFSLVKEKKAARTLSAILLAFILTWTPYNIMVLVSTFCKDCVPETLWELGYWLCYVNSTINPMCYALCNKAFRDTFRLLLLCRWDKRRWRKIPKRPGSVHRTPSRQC

In the case of `C=CCn1c(=O)n([C@@H]2O[C@H](CO)[C@@H](O)[C@H]2O)c2nc(N)[nH]c(=O)c21`, the Potency result in [1], in experiment [2], in experiment [3], in experiment [6], in experiment [7] and in experiment [8] was “inactive” in each case. Also, the Potency entry in experiment [9], in [10], in [11], in experiment [12], in experiment [13] and in [14] was “inactive” throughout. The Potency entry in [15], in experiment [16], in [17] and in experiment [18] was “inactive” each time. Moreover, the result in experiment [4] and in experiment [5] was inactive.
On to `C=C(C)C(=O)OCC1CCCO1` (configuration not stated), for which the Potency result in [1], in experiment [2], in [3], in experiment [6], in experiment [7] and in [8] was “inactive” each time. Further, the Potency entry in [9], in experiment [10], in [11], in experiment [13], in experiment [14] and in [15] was “inactive” in each case. In addition, the Potency result in [16], in experiment [19], in experiment [17] and in [18] was “inactive” throughout. Moreover, the result in [4] and in [5] was inactive.
`COC(=O)NN`: the Potency result in experiment [1], in experiment [2], in experiment [3], in experiment [6], in experiment [7] and in experiment [8] was “inactive” in each case. Also, the Potency entry in experiment [9], in experiment [10], in experiment [11], in experiment [12], in [13] and in experiment [14] was “inactive” each time. Besides, the Potency entry in [15], in experiment [19], in experiment [17] and in experiment [18] was “inactive” each time. The result in [4] and in experiment [5] was inactive.
`CC(C)C[C@H](NC(=O)[C@H](CCc1ccccc1)NC(=O)CN1CCOCC1)C(=O)N[C@@H](Cc1ccccc1)C(=O)N[C@@H](CC(C)C)C(=O)[C@@]1(C)CO1`: the Potency in experiment [1] was 298 nM (active); in experiment [2], 106 nM (active); in experiment [8], 4460 nM (active); in experiment [9], 630 nM (active); in [10], 112 nM (active). Besides, the Potency entry in experiment [3], in experiment [6], in experiment [7], in [11], in [12] and in experiment [13] was “inactive” each time. Further, the Potency result in experiment [19], in experiment [17] and in experiment [18] was “inactive” each time. For the same compound, the outcome in experiment [4] and in experiment [5] was inactive.
Turning to `C[C@@H]1CC[C@@]2(OC1)O[C@H]1C[C@H]3[C@@H]4CC[C@H]5C[C@@H](O)CC[C@]5(C)[C@H]4CC(=O)[C@]3(C)[C@H]1[C@@H]2C`, the activity change, negative = cytotoxicity in experiment [1] is -14.4% [at 8.39 µM]; in experiment [8], 5.02% [at 5.99 µM]; in [9], -10.7% [at 5.99 µM]. In [2], the activity, positive = activation was -0.515% [at 8.39 µM]. In addition, the activity change in [3] is -0.98% [at 5.22 µM, stronger effect = higher value]. Also, the activation in experiment [4] was 0.0336% [at 6.97 µM]; in experiment [5] it was 1.09% [at 5.23 µM]; in experiment [6] it was 1.05% [at 5.99 µM]; in [7], 0.138% [at 5.99 µM]; in [10] it was -0.0756% [at 5.99 µM]; in [12], -0.761% [at 7.02 µM]. Moreover, the activation is 0.4% [at 6.97 µM] in experiment [14], -0.0414% [at 8.39 µM] in experiment [15] and -11.7% [at 8.39 µM] in [17]. Moreover, the activity, negative = inhibition in experiment [11] is 89.9% [at 5.62 µM]; in experiment [13], 4.81% [at 5.58 µM]. Besides, the activity change, negative = inhibition was 0.931% [at 8.39 µM] in experiment [16], -3.89% [at 8.39 µM] in experiment [19] and -1.11% [at 8.38 µM] in experiment [18].
For the compound `CC1(C)OC(=O)Nc2ccc(Br)cc21`, the Potency result in experiment [1], in [2], in [3], in experiment [6], in [7] and in [8] was “inactive” each time. Besides, the Potency entry in experiment [9], in [10], in [11], in experiment [12], in experiment [13] and in experiment [14] was “inactive” in each case. In addition, the Potency result in [15], in experiment [19], in experiment [17] and in experiment [18] was “inactive” throughout. Also, the result in [4] and in experiment [5] was inactive.
